About 83,000 compounds went through this panel and 20% of them were active in at least one assay; those are over-represented in the sample as a whole.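 For each line, cells grew in 96-well plates with the test compound present at a single concentration for 48 hours.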 Values without a mark were called inactive. Calls of active or inactive are those of the source. Rule for the calls: active = growth percent below 10; inactive = the rest.

Test systems include HCT-15 colon; HT29 colon; SNB-75 CNS; SNB-19 CNS; U251 CNS; PC-3 prostate; SK-MEL-5 melanoma; UACC-62 melanoma; LOX IMVI melanoma; SK-MEL-28 melanoma; SK-MEL-2 melanoma; EKVX NSCLC; SN12C renal; UO-31 renal; TK-10 renal; ACHN renal; CAKI-1 renal; A498 renal; CCRF-CEM leukemia; MOLT-4 leukemia.
Test in all cases: NCI-60 one-dose screen, 48 h (100 = growth as untreated, 0 = no growth, -100 = all killed)
Conditions in all cases: 10 µM unless noted

As for `O=c1c2cc(F)cc(Cl)c2sc2c(NCCCNCCO)nc3ccccc3c12`, the growth in the assay with HCT-15 colon was 77.3%; in the assay with HT29 colon it was 3.35% (active); with SNB-75 CNS, 74.6%; in the assay with SNB-19 CNS, 88.1%; in the assay on U251 CNS, 75.8%; with PC-3 prostate, 82.7%. Also, the growth was 98.9% with SK-MEL-5 melanoma; 99.9% with UACC-62 melanoma; 66% in the assay with LOX IMVI melanoma; 108% with SK-MEL-28 melanoma; 107% in the assay on SK-MEL-2 melanoma; 88.2% in the assay with EKVX NSCLC. For the same molecule, the growth in the assay with SN12C renal is 83.4%; in the assay on UO-31 renal, 59.8%; with TK-10 renal it was 100%; in the assay with ACHN renal, 83.8%; in the assay with CAKI-1 renal, 71.2%; with A498 renal it was 56.2%. Further, the growth with CCRF-CEM leukemia was 15.8%; in the assay with MOLT-4 leukemia, 60.6%.
For the molecule `COc1cc(C(=O)N2N=C(c3ccc(S(C)(=O)=O)cc3)CC2c2ccco2)cc(OC)c1OC` (stereo not given), the growth is 39.4% in the assay on HCT-15 colon; 24.9% in the assay on HT29 colon; 46.9% in the assay on SNB-75 CNS; 75.9% in the assay on SNB-19 CNS; 57.7% in the assay with U251 CNS; 51% in the assay with PC-3 prostate. Besides, the growth in the assay on SK-MEL-5 melanoma was 39.8%; in the assay with UACC-62 melanoma, 29.3%; in the assay on LOX IMVI melanoma it was 50.5%; with SK-MEL-28 melanoma it was 89.2%; in the assay on SK-MEL-2 melanoma, 59.1%; with EKVX NSCLC, 86%. Also, the growth was 92.5% in the assay with SN12C renal; 18.6% in the assay with UO-31 renal; 106% with TK-10 renal; 48.5% in the assay with ACHN renal; 43.7% with CAKI-1 renal; 76.7% with A498 renal. In addition, the growth in the assay with CCRF-CEM leukemia is 42%; with MOLT-4 leukemia, 41.5%.
Consider `Cc1[nH]c(C(=O)Nc2ccc(C(=O)N3CCNCC3)cc2OC(C)C)c(Cl)c1Cl`, for which the growth was 49.7% in the assay on HCT-15 colon; 9.76% (active) with HT29 colon; 77.5% in the assay with SNB-75 CNS; 77.5% in the assay on SNB-19 CNS; 35.8% in the assay on U251 CNS; 71.5% with PC-3 prostate. Also, the growth with SK-MEL-5 melanoma was 93.4%; in the assay with UACC-62 melanoma, 102%; in the assay on LOX IMVI melanoma it was -16% (active); with SK-MEL-28 melanoma, 105%; with SK-MEL-2 melanoma, 106%; with EKVX NSCLC, 82.8%. Besides, the growth in the assay on SN12C renal is 80.1%; with UO-31 renal it was 47.9%; with TK-10 renal, 79.2%; in the assay with ACHN renal, 67.7%; in the assay on CAKI-1 renal, 48.8%; with A498 renal, 64.4%. Further, the growth is 27.7% in the assay with CCRF-CEM leukemia and 54.1% in the assay with MOLT-4 leukemia.
Turning to `CNCCCNc1nc2ccccc2c2c(=O)c3cc(F)ccc3sc12`, the growth is 3.52% (active) in the assay with HCT-15 colon; -39.7% (active) in the assay with HT29 colon; 59.5% in the assay on SNB-75 CNS; 65% with SNB-19 CNS; 2.96% (active) in the assay with U251 CNS; 39.6% in the assay with PC-3 prostate. Also, the growth with SK-MEL-5 melanoma is 73.7%; with UACC-62 melanoma, -1.88% (active); with LOX IMVI melanoma, -96.2% (active); in the assay with SK-MEL-28 melanoma, 50.1%; in the assay with SK-MEL-2 melanoma, 91%; in the assay on EKVX NSCLC, 64.7%. Besides, the growth in the assay on SN12C renal is 58.7%; with UO-31 renal, 20.8%; in the assay with TK-10 renal, 43.3%; in the assay on ACHN renal it was 10.9%; in the assay with CAKI-1 renal, -60.9% (active); with A498 renal, 28%. For the same molecule, the growth is -3.67% (active) in the assay with CCRF-CEM leukemia and -27.9% (active) with MOLT-4 leukemia.
For the molecule `CCN(CC)S(=O)(=O)c1ccc(NC(=O)CSc2nnc(C)n2-c2ccccc2)cc1`, the growth in the assay on HCT-15 colon was 113%; with HT29 colon, 111%; in the assay on SNB-75 CNS, 98.5%; with SNB-19 CNS it was 102%; in the assay on U251 CNS, 104%; with PC-3 prostate, 95.2%. The growth in the assay with SK-MEL-5 melanoma was 105%; in the assay on UACC-62 melanoma, 92.8%; with LOX IMVI melanoma, 102%; in the assay with SK-MEL-28 melanoma, 108%; with SK-MEL-2 melanoma, 92.5%; with EKVX NSCLC it was 107%. For the same molecule, the growth was 98.1% with SN12C renal; 80.8% with UO-31 renal; 126% in the assay with TK-10 renal; 98.7% in the assay on ACHN renal; 106% with CAKI-1 renal; 107% with A498 renal. Moreover, the growth with CCRF-CEM leukemia was 97.9%; in the assay on MOLT-4 leukemia, 96.2%.
With `N/C(=N\c1nc2ccccc2s1)NC(=O)Nc1cccc2ccccc12`, the growth with HCT-15 colon is 18.9%; with HT29 colon, 6.2% (active); with SNB-75 CNS, 5.83% (active); with SNB-19 CNS it was 34.8%; in the assay on U251 CNS, 14.4%; in the assay on PC-3 prostate it was 23.5%. Further, the growth with SK-MEL-5 melanoma is 14%; with UACC-62 melanoma, 29.2%; in the assay on LOX IMVI melanoma, 41.5%; in the assay on SK-MEL-28 melanoma it was 65.3%; in the assay on SK-MEL-2 melanoma it was 38.7%; with EKVX NSCLC, 40.2%. In addition, the growth is 44% with SN12C renal; 53.4% with UO-31 renal; 55% in the assay on TK-10 renal; 42.1% with ACHN renal; 29.5% with CAKI-1 renal; -10.8% (active) in the assay with A498 renal. Further, the growth in the assay with CCRF-CEM leukemia was 12.2%; in the assay with MOLT-4 leukemia, 19.9%.

These data come from PubChem BioAssay (NCI).
